A selection: hits, their analogues and other compounds. The true share with any hit is near 2.3%.
USP1 inh: Inhibitors of USP1/UAF1: Primary Screen; Ubiquitin carboxyl-terminal hydrolase 1 (Homo sapiens), O94782; Potency, µM (series often up to 57.1 µM), hits mostly inhibitors; 0.23% of 390,000 active; recombinant USP1/UAF1, Ub-Rhodamine cleavage fluorescence; AID 743255, 2014; further: nearly all actives have a fitted effect of over 60% in size
Target sequence (O94782 whole entry, looked up): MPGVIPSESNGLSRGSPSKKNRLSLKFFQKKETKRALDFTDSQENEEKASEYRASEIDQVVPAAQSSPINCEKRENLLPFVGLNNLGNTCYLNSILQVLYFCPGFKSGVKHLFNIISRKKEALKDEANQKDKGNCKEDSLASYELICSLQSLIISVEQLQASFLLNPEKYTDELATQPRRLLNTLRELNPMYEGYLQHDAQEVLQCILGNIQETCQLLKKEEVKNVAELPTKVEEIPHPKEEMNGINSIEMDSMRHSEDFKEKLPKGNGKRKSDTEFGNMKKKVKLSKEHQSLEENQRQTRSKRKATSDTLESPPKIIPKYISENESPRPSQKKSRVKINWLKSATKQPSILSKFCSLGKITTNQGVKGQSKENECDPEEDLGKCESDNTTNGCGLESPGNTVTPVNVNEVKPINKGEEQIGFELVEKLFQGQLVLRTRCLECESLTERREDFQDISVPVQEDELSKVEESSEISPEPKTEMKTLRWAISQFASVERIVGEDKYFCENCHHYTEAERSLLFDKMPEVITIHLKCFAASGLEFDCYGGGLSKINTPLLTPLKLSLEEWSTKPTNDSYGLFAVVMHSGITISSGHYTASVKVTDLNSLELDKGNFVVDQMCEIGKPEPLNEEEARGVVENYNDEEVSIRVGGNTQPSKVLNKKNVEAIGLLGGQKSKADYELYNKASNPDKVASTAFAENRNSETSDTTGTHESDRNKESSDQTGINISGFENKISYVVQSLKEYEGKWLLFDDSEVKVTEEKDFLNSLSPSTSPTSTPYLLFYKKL
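In this screen, compounds sit with the deubiquitinase complex (1nM) for 15 min at room temperature before Ub-Rho is added at 150nM final. Fluorescence rise is then followed for 6 reads every 60 seconds.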
Tau FP inhib: qHTS for Inhibitors of Tau Fibril Formation, Fluorescence Polarization | Potency, µM (titrated, usually from 57.7 µM), hits mostly inhibitors | 0.39% of 280,000 active | K18 P301L tau heparin fibrillization, Alexa594 FP, 6 h | Microtubule-associated protein tau (Homo sapiens), P10636; further: nearly all actives have a fitted effect of over 55% in size
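Quantitative HTS format: compounds meet 15 uM recombinant K18 P301L tau and Alexa 594-tau tracer in 100 mM sodium acetate pH 7; 20 uM heparin triggers fibrillization at 37 C over 6 hr; FP gives the signal.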
Coupling enz: qHTS Assay for Inhibitors of Fructose-1,6-bisphosphate Aldolase from Giardia Lamblia: Coupling assay counterscreen | coupling enzyme system counterscreen, AmpLite Red fluorescence | activity change, negative = inhibition, % at 58.2 µM, hits read low | 0.67% of 290,000 active; in the data active means activity change below about -30%
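Coupling enzymes only (glyceraldehyde-3-phosphate) + compound, at 57.5 uM final, 10 min RT; add substrate/coupling/AmpLite Red mix, 20 min RT; fluorescence ex 525/em 598 nm. Actives flag coupling-system interference.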
Tau fibril ThT: qHTS for Inhibitors of Tau Fibril Formation, Thioflavin T Binding | 2.1% of 270,000 active | Potency, µM (top dose mostly 57.4 µM), usual class: inhibitors | recombinant tau K18 P301L, heparin-induced fibrillization, ThT fluorescence | Microtubule-associated protein tau (Homo sapiens), P10636 | AID 1460, 2008; further: nearly all actives have a fitted effect of over 55% in size
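Heparin-induced (20 uM) aggregation of recombinant human K18 P301L tau, 15 uM unlabeled with 0.24 uM labeled, pH 7 acetate buffer, 6 hr at 37 C with compound. Fibrils quantified by 30 uM ThT fluorescence after 1 hr ambient incubation.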
Tau fluor cs: Counterscreen qHTS for Inhibitors of Tau Fibril Formation, Fluorescence Polarization. tau K18 P301L Alexa594 fluorescence, heparin fibrillization. Potency, µM (doses to about 57.7 µM). 0.93% of 280,000 active. AID 1463, 2008; further: nearly all actives have a fitted effect of over 55% in size
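Human tau K18 P301L (15 uM unlabeled, 0.24 uM Alexa 594-labeled) in 100 mM sodium acetate pH 7 with 20 uM heparin, 6 hr at 37 C. ThT 30 uM added, 1 hr ambient; Alexa 594 FP and total fluorescence read at 555/632 nm.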
Hits are given with their value; i = inactive; ? = inconclusive; nt = no result given; ! = not active in a repeat; [ ] = remark or other dose. Unless noted, the call rests on the fitted dose curve; in most records, active means well fitted curve in the direction sought with a large enough effect; inconclusive means small, poorly fitted or top-dose-only effect, or another doubt; inactive means no such curve, though single readings can be large; an effect the other way counts as inactive or inconclusive.

SMILES	USP1 inh	Tau FP inhib	Coupling enz	Tau fibril ThT	Tau fluor cs
Cc1c(C#N)c(O)n(CCO)c(=O)c1N=Nc1ccccc1	i	i	i	13µM	i
CC(=O)NCC(=O)N[C@H](CCC(=O)O)C(=O)O	nt	i	i	i	i
COc1cccc(OCCNc2cc(N3CCCCC3)ccc2[N+](=O)[O-])c1	i	i	i	?	?
COC(=O)c1ccc(-c2ccc(/C=N/NC(=O)Cc3nnc(N)s3)o2)cc1	?	i	i	7.9µM	i
Cc1ccc(C(=O)Cc2ccccc2)c(O)c1	i	nt	nt	nt	nt
CCC(C)NC(=O)c1ccc2c(c1)N=C(C)c1cc(C)ccc1S2 (stereo not drawn)	i	i	nt	i	i
C=CC[n+]1c(-c2ccc(OCC)cc2)csc1NNC(=O)Nc1ccccc1	i	i	i	13µM	?
CCc1ccc(C2=NN(CCC(=O)NCCc3ccc(OC)c(OC)c3)C(=O)CC2)cc1	i	i	nt	i	i
CCOC(=O)c1c(C)[nH]c(C2=NNC(=Nc3ccccc3)SC2)c1C	?	?	-38.0	3.98µM	7.94µM[quencher]
CN(C)S(=O)(=O)c1ccc(C(=O)NCCSc2c(-c3ccc(Br)cc3)[nH]c3ccccc23)cc1	?	?	nt	i	4.5µM[quencher]
CCOc1cc(CNC(=O)c2ccc3nc(CCc4ccccc4)oc3c2)ccc1OC	i	i	nt	?	i
O=C(/C=C/c1cccs1)c1ccc([N+](=O)[O-])cc1	i	i	i	?	i
CCOC(=O)c1c(-c2ccccc2)csc1NC(=O)/C(C#N)=C\c1ccc(O)c(OC)c1	16µM	nt	nt	nt	nt
Cc1nc(SCC(=O)c2cccc([N+](=O)[O-])c2)n[nH]1	i	?	i	40µM	i
COC(=O)c1c(-c2cccs2)csc1NC(=O)c1cc(OC)cc(OC)c1	i	?	nt	?	i
Cc1cc2ccccc2c(=O)[nH]1	i	i	i	i	i
Oc1c(C=Nc2cccnc2)sc2ccccc12	i	i	i	13µM	i
CNc1ccc(Br)cc(C(=O)/C=C/c2ccc3c(c2)OCO3)c1=O	?	?	i	13µM	?
COC(=O)c1sc(=S)sc1C(=O)OC	i	?	i	3.16µM	i
CN(C)c1ccc(N=Nc2ccccc2C(=O)OCC(=O)N2CCCCCC2)cc1	i	i	i	8.9µM	i
Cc1ccc(CC(=O)NCc2nc(-c3ccccc3)no2)cc1	i	i	nt	i	i
COc1cc(/C=C2/SC(=S)N(CC3CCCO3)C2=O)ccc1O (stereo not drawn)	?	i	i	14.1µM	11.2µM[quencher]
COc1ccc(/C=C/C(=O)Nc2ccc(Cl)cc2Cl)cc1	i	i	nt	?	i
COc1ccc(CNC(=O)CN2C(=O)COc3ccccc32)c(OC)c1	i	i	nt	i	i
COc1cccc(C(=O)Nc2ccc(S(=O)(=O)N(Cc3ccccc3)c3ccccc3)cc2)c1	i	10µM	nt	i	?
SMILES	USP1 inh	Tau FP inhib	Coupling enz	Tau fibril ThT	Tau fluor cs
c1ccc(-n2cnc3cc(NCc4ccncc4)ccc32)cc1	i	i	-42.1	?	i
N#C/C(=C/c1ccccc1Cl)c1nc(-c2cc3ccccc3oc2=O)cs1	i	i	nt	i	i
COC(=O)CCC(=O)OC1(C)C(=O)C=C2C=C(C3CC3)N(CCc3c[nH]c4ccccc34)C=C2C1=O (stereo not drawn)	?	i[11.6 µM]	-40.4!	?	i[11.6 µM]
COc1ccc(/C=C2\SC(=N)N(c3nccs3)C2=O)cc1OC	i	i	i	10µM	i
COc1cc(O)c(C(=O)/C=C/c2ccccc2)c(OC)c1	i	i	i	?	i
C=CCNc1nc(-c2ccc(Cl)cc2)cs1	i	i	nt	?	?
CCC12CN3CC(C)(CN(C1)C3c1c(C)[nH]c3ccccc13)C2=O (stereo not drawn)	?	i	nt	i	i
c1ccc(CCn2cccc2)nc1	i	nt	nt	nt	nt
Nc1c(S(=O)(=O)O)cc(Nc2ccc(Nc3nc(Cl)nc(Nc4ccc(S(=O)(=O)O)cc4)n3)c(S(=O)(=O)O)c2)c2c1C(=O)c1ccccc1C2=O	nt	10µM	nt	4µM	2.8µM[quencher]
CC(C)(C)c1ccc(S(=O)(=O)/N=C2\C=C(NS(=O)(=O)c3ccccc3)C(=O)c3ccccc32)cc1	?	nt	-34.6	nt	nt
C[C@H]1Cc2c(-c3ccccc3)nc3c(c2CO1)CN(C(=O)c1ccco1)CC3	nt	i[11.6 µM]	i	i[11.5 µM]	i[11.6 µM]
COc1ccc(/C=N/NC(=O)c2ccc(O)cc2)cc1CN1CCCc2ccccc21	i	?	i	?	14µM[quencher]
COc1ccc(-n2c(O)c(/C=N/NS(=O)(=O)c3ccc(C)c([N+](=O)[O-])c3)c3ccccc3c2=O)cc1OC	25µM	i	i	?	i
COc1ccc2c([N+](=O)[O-])c(Cl)[nH]c2c1	?	?	-32	28µM	?
O=C1C(NS(=O)(=O)c2cccs2)=C(N2CCN(c3cccc(C(F)(F)F)c3)CC2)C(=O)c2ccccc21	i	i	i	4.5µM	7.1µM[quencher]
COC(=O)c1ccc([C@H]2Nc3ccc(S(=O)(=O)Nc4ccc(F)cc4)cc3[C@H]3C=CC[C@H]32)cc1	i	i	nt	?	?
Nc1nc(-c2ccccc2)c(N=Nc2ccccc2Cl)s1	i	?	i	5µM	4.5µM[quencher]
O=C(NC1CCCCC1)c1ccc2c(c1)sc1nc(-c3ccccc3)cn12	i	i	nt	i	i
C=C[C@@H](C1=CC(=O)C(OC)=C(OC)C1=O)c1ccccc1	nt	?	-44.7	28.2µM	?
Cc1ccc(S(=O)(=O)/N=C2\C(=O)c3ccccc3C([O-])=C2n2cc[n+](CCC(C)C)c2)cc1	?	i	-52	?	i
CN1/C(=C/C=N/NC(=O)c2ccc([N+](=O)[O-])cc2)C(C)(C)c2ccccc21	i	i	i	6.3µM	?
Cc1cc(NC(=O)C(C)C)cc(-c2nc3ncccc3o2)c1O	i	i	nt	i	i
CCc1cccc(C)c1NC(=O)Cn1c(=O)cc(C(F)(F)F)c2c(C)nn(C)c21	i	i	nt	i	i
CC(=O)NC(c1ccccc1)c1cc([N+](=O)[O-])c2cccnc2c1O (stereo not drawn)	i	?	i	10µM	i
C=CS(=O)(=O)c1ccc(Oc2ccc(S(=O)(=O)C=C)cc2)cc1	i	?	i	2µM	i
SMILES	USP1 inh	Tau FP inhib	Coupling enz	Tau fibril ThT	Tau fluor cs
COC(=O)C(C(=O)OC)[C@@H](NC(=O)OCc1ccccc1)c1ccccc1	nt	i	i	i	i
COc1ccccc1CN1CCNC(=O)C1CC(=O)N(C)Cc1nc(C)cs1 (stereo not drawn)	i	nt	i	nt	nt
CN1CC[C@@]2(CCCN(C(=O)c3cccc(F)c3)C2)C1	nt	nt	i	nt	nt
Cc1ccc(S(=O)(=O)ON2C(=O)c3ccccc3C2=O)c(C)c1	i	?	i	18µM	i
CNc1nc(N/N=C/c2cc3c(cc2[N+](=O)[O-])OCO3)nc(Nc2ccccc2)n1	i	i	i	7.1µM	i
COc1ccc(/C=C/C(=O)c2ccc(OC)cc2OC)cc1	i	i	i	?	i
